Assay outcomes from PubChem.
AHR act – AHR activators, primary screen, cell-based, luminescence, luciferase reporter, human; Aryl hydrocarbon receptor (Homo sapiens), P35869; AHR-responsive luciferase reporter cells; activation, % at 5 µM; actives 2.5% (n = 320,000); in the data active = activation above about 47%
DAX1 inh-1 – DAX1 (NR0B1) inhibitors, primary screen, cell-based, HEK293, Gal4-DAX1, luciferase luminescence; actives 0.99% (n = 340,000); HEK293 Gal4-DAX1 luciferase reporter; inhibition, % at 6.75 µM; Nuclear receptor subfamily 0 group B member 1 (Homo sapiens), P51843;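 active = inhibition above the mean over all tested compounds plus 3 SD, cut at about 4.2% in these data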;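 also: inhibition shows as a rise in luminescence from relieved DAX1 repression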
DAX1 inh-2 – DAX1 (NR0B1) inhibitors on StAR promoter, primary screen, cell-based, luminescence, SF-1 (NR5A1), full-length DAX-1 | HEK293T StAR-luciferase reporter, SF-1/DAX-1 repression relief | inhibition, % at 6.8 µM | actives 1.1% (n = 370,000) | AID 652010, 2013;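 active = inhibition above the mean over all tested compounds plus 3 SD, cut at about 3.6% in these data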;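 also: higher inhibition means more luminescence from relief of DAX-1 repression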
hgDAF-12 ag – H. glycines DAF-12 receptor agonists, primary screen, cell-based, luminescence, HEK293, GAL4 fusion, UAS-luciferase | HEK293 GAL4-hgDAF12 UAS-luciferase reporter, agonist luminescence; normalized to butyrate control | activation, % at 6.8 µM | actives 1.8% (n = 370,000);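 active = activation above a cutoff set at the mean of all screened compounds plus 3 SD, cut at about 10% in these data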
ssDAF12 agonist – S. stercoralis DAF-12 nuclear receptor activators, primary screen, cell-based, luminescence, HEK293, GRIP1 co-expression, lit1-tk-luc. HEK293 ssDAF-12/GRIP1 lit1-tk-luc reporter; % of 3 µM dafachronic acid response. actives 1% (n = 370,000). Nuclear hormone receptor DAF-12 (Strongyloides stercoralis). activation, % at 6.8 µM;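 active = activation above the mean over all tested compounds plus 3 SD, cut at about 0.9% in these data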
hcDAF-12 act – H. contortus DAF-12 nuclear receptor activators, primary screen, cell-based, luminescence, HEK293, lit1-tk-luc reporter | HEK293 hcDAF-12 lit1-tk-luc reporter; 0% DMSO, 100% Δ7-dafachronic acid | activation, % at 6.8 µM | actives 1.4% (n = 370,000) | AID 652067, 2013;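 active = activation above the mean of all tested compounds plus 3 SD, cut at about 5.5% in these data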
LXR ag – LXR agonists, Gal4 luciferase reporter, confirmation, counter-screen for hcDAF-12 agonist project, cell-based, luminescence, HEK293, H. contortus campaign; shares compounds with hcDAF-12 act; HEK293 Gal4-LXR tk-luc reporter, 24 h; normalized: DMSO 0%, positive control 100%; activation, % at 6.8 µM; 3,400 tested, under 10 active; AID 743027, 2013;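 active = mean percent activation of the reporter above a cutoff set as the average over tested compounds plus their standard deviation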
Target sequence (P55055 whole entry, looked up, the tested form may be a part): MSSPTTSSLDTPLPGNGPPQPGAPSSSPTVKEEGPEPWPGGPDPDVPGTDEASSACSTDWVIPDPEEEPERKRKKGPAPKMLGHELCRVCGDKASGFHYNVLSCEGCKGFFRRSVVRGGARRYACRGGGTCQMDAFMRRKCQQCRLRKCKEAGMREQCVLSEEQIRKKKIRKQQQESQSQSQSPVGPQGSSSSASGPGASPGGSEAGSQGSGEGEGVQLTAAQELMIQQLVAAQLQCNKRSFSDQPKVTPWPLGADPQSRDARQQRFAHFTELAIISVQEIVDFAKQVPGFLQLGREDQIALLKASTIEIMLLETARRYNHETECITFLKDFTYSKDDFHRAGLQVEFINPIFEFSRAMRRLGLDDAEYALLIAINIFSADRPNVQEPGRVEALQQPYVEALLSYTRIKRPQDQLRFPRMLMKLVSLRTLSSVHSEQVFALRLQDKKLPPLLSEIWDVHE
hcDAF12 conf – H. contortus DAF-12 receptor agonists, confirmation, cell-based, luminescence, HEK293, lit1-tk-luc, triplicate; HEK293 hcDAF-12 lit1-tk-luc reporter; % of Δ7-dafachronic acid response; actives 61% (n = 3,400); shares compounds with hcDAF-12 act; activation, % at 6.8 µM;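 active = mean activation across triplicate tests above the threshold derived from the earlier primary screen, cut at about 5.5% in these data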
hgDAF12 conf – H. glycines DAF-12 receptor agonists, confirmation, cell-based, luminescence, HEK293, GAL4-LBD fusion. HEK293 GAL4-hgDAF12 luciferase reporter, agonist mode; percent of butyrate response. actives 80% (n = 3,300). activation, % at 6.8 µM. shares compounds with hgDAF-12 ag;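 active = mean activation over triplicate wells above the hit cutoff derived from the earlier primary screen, cut at about 11% in these data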
LXRb DAF12 ctr – LXR agonists, Gal4 luciferase reporter, confirmation, counter-screen for hgDAF-12 agonist project, cell-based, luminescence, HEK293, H. glycines campaign; 24 h; activation, % at 6.8 µM; shares compounds with hgDAF-12 ag; 3,300 tested, under 10 active;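 active = mean activation of the triplicate above a set limit carried over from the primary screen, none filed active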
Hits are given with their value; – = inactive; · = no result shown. Most compounds without a hit are left out; they make up all but 5.7% or so of the library.

SMILES | AHR act | DAX1 inh-1 | DAX1 inh-2 | hgDAF-12 ag | ssDAF12 agonist | hcDAF-12 act | LXR ag | hcDAF12 conf | hgDAF12 conf | LXRb DAF12 ctr
CCCCN(C=O)c1c(CC)nc2ccc(C(=O)N3CCN(C)CC3)cn12 | · | · | – | – | – | – | · | · | · | ·
Cn1c(=O)c(=O)n(C)c2cc(S(=O)(=O)N3CCN(CCO)CC3)ccc21 | · | · | – | – | – | – | · | · | · | ·
CCCC(=O)Nc1cccc(-c2nc3cc(C)c(C)cc3o2)c1 | – | – | 4.3 | – | – | 7.2 | – | – | · | ·
CC(C)(C)NC(=O)C(c1ccccc1)n1c(-c2ccc(-c3ccccc3)cc2)nc2ccccc21 (configuration not stated) | · | · | – | – | – | – | · | · | · | ·
Clc1ccc(Cl)c2sc(N3CCOCC3)nc12 | – | – | – | – | – | – | · | · | · | ·
COC(=O)C1=C(C)N(Cc2ccc(F)cc2)C(=S)NC1c1cccc(F)c1 (configuration not stated) | · | · | – | – | – | – | · | · | · | ·
CCCCc1nc2cc(C(=O)N3CCNC(=O)C3)ccc2o1 | – | – | – | – | – | – | · | · | · | ·
O=C(CCc1nnc(CCCc2ccccc2)o1)NC(C1CC1)C1CC1 | – | 5.0 | – | 16 | – | 7.3 | – | – | 15 | –
COC(=O)NN=C1CCC(c2ccccc2)CC1 (configuration not stated) | · | – | – | – | – | – | · | · | · | ·
Cc1cc(-c2csc(Nc3ccccn3)n2)ccc1F | 65 | – | – | 17 | 1.7 | 15 | – | 12 | 19 | –
CC(C)(C)c1ccc(/C=C/C(=O)Nc2nncs2)cc1 | – | – | – | 21 | – | 7.4 | – | 6.8 | 12 | –
O=C(Nc1ccc2c(c1)OCCO2)c1ccc(Br)cc1 | – | – | – | 15.1 | – | 8.3 | – | 7.2 | 13.5 | –
COc1ccc(-c2nc3ccccn3c2Cl)cc1 | – | – | – | 14.1 | 3.2 | 15.0 | – | 18.6 | 24.0 | –
CCOC(=O)c1c(-c2ccc(F)cc2)csc1NC(=O)C1CCCO1 (configuration not stated) | – | – | – | – | – | – | · | · | · | ·
O=C(NCc1cccnc1)c1cnn2ccccc12 | – | – | – | – | – | – | · | · | · | ·
O=C(Nc1ccc2c(c1)OCO2)c1noc2c1CCCC2 | 55.0 | – | – | 15.0 | – | 8.1 | – | 8.5 | 16.3 | –
COc1ccc(OC)c(NC(=O)COC(=O)c2ccc(OC)c(S(=O)(=O)N3CCCC3)c2)c1 | – | – | – | – | – | – | · | · | · | ·
O=C(Nc1ccc2[nH]ccc2c1)c1ccc(F)cc1 | – | – | – | 15.9 | 1.5 | 8.2 | – | 5.9 | 20.5 | –
O=C(NC(=S)Nc1ccccc1N1CCCCC1)c1cccs1 | – | – | – | – | – | – | · | · | · | ·
